# Data as given in PubChem BioAssay (NCI).
# About 79,000 compounds went through this panel and 15% of them were active in at least one assay; those are over-represented in the sample as a whole. A number with no mark means an inactive call. The source made the active and inactive calls. Rule as the data show it: active = growth inhibition above about 70%; inactive = the rest.
# Assay: NCI Yeast Anticancer Drug Screen. Data for the CLN2oe strain (AID 163);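 also: 0% = growth of vehicle-only control cultures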
# Settings: S. cerevisiae CLN2oe strain, hits give high values
# Method: Growth inhibition of yeast strains with defined genetic alterations is measured as a screen for potential anti-cancer activity. Selected strains with alterations in DNA damage repair or cell cycle control were exposed to compounds and growth inhibition was measured relative to vehicle treated controls. The strain used in this assay is CLN2oe
Structure (SMILES),growth inhibition (at 1.2 µM),growth inhibition (at 3.7 µM),growth inhibition (at 11.0 µM),growth inhibition (at 33.0 µM),growth inhibition (at 100.0 µM)
CSc1s[s+]c(SC)c1-c1ccccc1,9%,12%,4%,34%,42%
CN(N=O)c1ccc(/C=C/c2ccnc3ccccc23)cc1,3%,-4%,5%,15%,56%
OCCNCCOc1ccc(/C(=C(/Cl)c2ccccc2)c2ccccc2)cc1,-13%,0%,25%,99% (active),98% (active)
CNc1nc(C)nc2c1cnn2-c1ccc([N+](=O)[O-])cc1,-6%,-5%,-5%,-6%,-8%
O=NN(CCCl)C(=O)NCCCl,-10%,-5%,-6%,-5%,0%
CC[C@@]1(OC(=O)CN(C)C)C(=O)OCc2c1cc1n(c2=O)Cc2cc3c(N)cccc3nc2-1,-8%,1%,8%,43%,80% (active)
O=C1C=CC(=O)N1c1ccc(N2C(=O)C=CC2=O)cc1,35%,59%,99% (active),99% (active),99% (active)
O=Nn1c2ccccc2c2ccccc21,11%,4%,11%,2%,65%
